p53 reactivator = qHTS assay for re-activators of p53 using a Luc reporter. H1299 p53-A138V BP100-luciferase reporter, luminescence, 24 h. Potency, µM (top dose mostly 92.2 µM), for inactives: top-dose activity change, positive = activation, usual class: activators. hit rate 0.063% among 320,000; further: potency means the concentration at half of the fitted maximal effect; % of control where 0% means no effect; nearly all actives have a fitted effect of over 45% in size
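H1299 (p53-null), stable ts p53-A138V + BP100-Luc; 1000 cells/well, Opti-MEM/10% FBS; cpd 4 pt, 1:5; 24 h, 37 deg C, 5% CO2; detection reagent 10 min RT; luminescence.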
B2AR arrestin = qHTS assay of beta-arrestin-biased ligands of beta2-adrenergic receptor. Beta-2 adrenergic receptor (Homo sapiens), P07550. beta-arrestin recruitment to beta2AR, cell-based reporter. Potency, µM (top dose mostly 46.1 µM), for the others: at the top dose activation, most hits filed as activators. hit rate 0.02% among 330,000. AID 492947, 2010;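 further: potency means the concentration at half of the fitted maximal effect; 0% = DMSO controls and full agonism = EC100 isoproterenol or metaproterenol; nearly all actives have a fitted effect of over 65% in size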
Giardia killer = Small Molecules that selectively kill Giardia lamblia: qHTS; hit rate 0.15% among 340,000; activity change, % at 7.66 µM, hits read low; Giardia lamblia trophozoite viability; in the data active means activity change below about -80%; inconclusive means between about -30% and that limit;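 further: parasites exposed to compound for two days anaerobically before the ATP read; on the % scale 0 is the no-effect control and ±100 the full control effect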
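Trophozoites 100 cells/well + cpd; 48 hrs, 37 deg C, anaerobic. ATPLite 1-Step added, 15-30 min RT, luminescence read (ATP-based viability).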
Pin1 inh = qHTS Assay to Find Inhibitors of Pin1. Peptidyl-prolyl cis-trans isomerase NIMA-interacting 1 (Homo sapiens), Q13526. Pin1 FP peptide displacement, HiFluor488, 10 min. Potency, µM (doses to about 115 µM), for the others: top-dose activity, negative = inhibition, actives largely listed as inhibitors. hit rate 0.009% among 390,000; active means well fitted inhibition curve with a large enough effect in the polarisation, with a control signal flat, not every such curve was filed as active; inconclusive means small, poorly fitted or top-dose-only effect, or effect the other way, or a change in a side signal; inactive means no such curve, though single readings can be large or run the other way; the % refers to the polarisation; further: potency means the concentration at half of the fitted maximal effect; on the % scale 0 is the no-effect control and ±100 the full control effect
Target sequence (Q13526 whole entry, looked up): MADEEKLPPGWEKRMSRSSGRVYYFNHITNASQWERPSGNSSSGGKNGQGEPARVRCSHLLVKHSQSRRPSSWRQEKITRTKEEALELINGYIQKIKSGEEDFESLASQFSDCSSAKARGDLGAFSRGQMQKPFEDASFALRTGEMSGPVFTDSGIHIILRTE
Epigenetic reg = Quantitative High-Throughput Screen for Regulators of Epigenetic Control; Potency, µM (titrated, usually from 53.9 µM), inactives show top-dose GFP activation, hits mostly activators; murine LDR cells, GFP reporter derepression, 30 h; hit rate 0.2% among 280,000; further: potency means the concentration at half of the fitted maximal effect; % of control where 0% means no effect; nearly all actives have a fitted effect of over 60% in size
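Murine LDR cells bearing a silenced CMV-driven GFP reporter were exposed to compound for 30 h at 37 C. After PBS washes, GFP-positive cells (20-120 um objects) counted by laser-scanning microplate cytometry.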
PI4K2A block = qHTS for small molecular inhibitors of PI4K2A | Phosphatidylinositol 4-kinase type 2-alpha (Homo sapiens), Q9BTU6 | purified PI4K2A, ADP-Glo luminescence, 1 h; active compounds read low | activity change, negative = inhibition, % at 76.9 µM | hit rate 0.13% among 420,000 | AID 1346378, 2018; in the data active means activity change below about -50%; inconclusive means mostly about -30% to -49%;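 further: -100% = wells without enzyme as full effect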
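Compounds are screened against recombinant PI4K2A using PI as substrate and ATP, the latter dispensed at 300 microM. Reactions run one hour at ambient temperature before ADP-Glo detection; full inhibition defined by wells lacking enzyme.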
* hit, by the source's call; ? = inconclusive; nt = no result given. An excerpt weighted towards active compounds, which were near 0.44% of everything screened. Unless noted, the call rests on the fitted dose curve; in most records, active means well fitted curve in the direction sought with a large enough effect; inconclusive means small, poorly fitted or top-dose-only effect, or another doubt; inactive means no such curve, though single readings can be large; an effect the other way counts as inactive or inconclusive.

SMILES	p53 reactivator	B2AR arrestin	Giardia killer	Pin1 inh	Epigenetic reg	PI4K2A block
CC(=O)Nc1cc(OC(C)=O)c2nonc2c1OC(C)=O	-33%	0%	16	?	9%	-53*
Cc1cc2c(s1)c1cnn(Cc3ccc(SC(F)(F)F)cc3)c(=O)c1n2C	nt	nt	nt	-19%	nt	nt
Cc1cc(/C=C/c2ccc3cc(N(C)C)ccc3[n+]2C)c(C)n1-c1ccccc1	nt	nt	nt	nt	22µM*	nt
CC(C)OC(=O)CN1C(=O)S/C(=C/c2ccc(N3CCCCC3)o2)C1=O	-14%	0%	-6	?	11µM*	-4
COc1ccc(C2=NOC(C)(c3nnc(-c4ccncc4)o3)C2)cc1 (stereo not drawn)	nt	nt	0	-6%	nt	-60*
Cc1ccc(CNC(=O)Cn2cc(C(=O)c3ccc(F)cc3)c(=O)c3ccc(C)nc32)cc1	nt	nt	nt	43%	-1%	0
COc1ccc(-n2c(C)cc(C(=O)COc3ccc(C)nc3[N+](=O)[O-])c2C)cc1	?	0%	-81*	4%	0%	1
O=C(Nc1ncc([N+](=O)[O-])s1)C1CC(=O)N(c2ccc(F)cc2)C1 (stereo not drawn)	16%	0%	-86*	-9%	nt	0
CN1C(=O)/C(=C/c2ccc(O)c([N+](=O)[O-])c2)N(C)C1=S	-8%	0%	-91*	-2%	4%	-6
Cc1ccc(NC(=O)c2ccc3c(c2)C(=O)N(CC2CCCO2)C3=O)cc1C (stereo not drawn)	4%	7.1µM*	-2	-2%	0%	-15
O=C(Cn1c2ccccc2c(=O)c2ccccc21)N/N=C/c1ccc(N2CCCC2)c([N+](=O)[O-])c1	18%	0%	3	-7%	-1%	2
COCCOCC(OC)OC	nt	nt	nt	nt	nt	-5
Cc1ccc(C(=O)c2c(C)oc3c2C(=O)C(=O)c2ccccc2-3)cc1	-11%	0%	-26	-5%	-1%	-63*
CCC(Oc1ccccc1)C(=O)Nc1ncc([N+](=O)[O-])s1 (stereo not drawn)	5%	-1%	-88*	3%	3%	-4
CC(=O)Nc1ccc(S(=O)(=O)N2CCN(S(=O)(=O)c3c(F)cccc3F)CC2)cc1	nt	nt	nt	34%	nt	nt
CN(Cc1ccccc1)C(=O)c1ccc([N+](=O)[O-])o1	-19%	-2%	-87*	7%	-4%	2
O=C1/C(=C/c2ccc([N+](=O)[O-])cc2)CCc2ccccc21	11µM*	0%	nt	nt	0%	nt
Cc1ccc(O)c(NC(=O)c2ccc3c(c2)C(=O)N(CC(C)C)C3=O)c1	14%	0%	?	-8%	nt	-5
Cc1ccccc1NC(=O)/C=C/c1ccc([N+](=O)[O-])s1	-35%	0%	15	0%	3.5µM*	-6
CCN(CC)CCCC(C)Nc1c2ccc(Cl)cc2nc2ccc(OC)cc12 (stereo not drawn)	nt	-1%	nt	nt	3.2µM*	-1
Cn1c([N+](=O)[O-])cnc1N1CCN(c2nncs2)C1=O	0%	-1%	-93*	-1%	-2%	-6
Cn1c(SCC(=O)NC2CC2)nnc1-c1cccs1	35µM*	?	3	-3%	nt	3
COc1cccc(C2c3c(ncn(-c4ccccc4C(C)(C)C)c3=N)Oc3ccc4ccccc4c32)c1 (stereo not drawn)	nt	nt	nt	20%	nt	nt
O=C(N/N=C\c1ccc([N+](=O)[O-])s1)c1cncc(Br)c1	9%	-1%	?	?	?	-4
O=[N+]([O-])c1cccc(/C=C/c2nc[nH]c2[N+](=O)[O-])c1	1%	1%	-81*	3%	1%	7
Cc1cccc(NC(=O)COc2ccc3c(c2)CCC3)n1	20%	0%	-12	-2%	nt	-3
NC1CCN(c2nc(-c3ccc(Br)cc3)cs2)CC1	nt	nt	nt	-16%	nt	nt
CCOC(=O)c1ccc(-c2ccc(/C=C(\C#N)C(=O)Nc3ccc(C)cc3OC)o2)cc1	nt	nt	nt	4%	7%	1
